Test results reported in PubChem BioAssay AID1159580 (chemical genetic matrix, 2015).
About 2,000 (36%) of roughly 5,500 compounds were called active. Not shown: some 18% with an inconclusive outcome. Cut-off read from the data, not from the text of the source: active = normalized growth mostly below about 0.91 (no sharp cut-off); inconclusive = no clear call, values can overlap the other calls; inactive = mostly above about 0.92. Some of the results follow.

Experiment: chemical genetic growth profiling, strain panel (AID 1159580);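 note: tested at 20 µM; growth read once vehicle control cultures reached saturation at 30 °C; 1 = growth at the plate median or of vehicle wells; lower values mean less growth of the strain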
Conditions: growth OD

Measured: normalized growth

O=c1c(-c2ccc3c(c2)OCO3)coc2cc(O)ccc12
inactive: S. cerevisiae deletion strains, locus YJR043C, strain POL32, active compounds read low 1 | S. cerevisiae deletion strains, locus YJR075W, strain HOC1, active compounds read low 1.02 | S. cerevisiae deletion strains, locus YKL009W, strain mrt4, active compounds read low 0.963 | S. cerevisiae deletion strains, locus YKL068W, active compounds read low 0.994 | S. cerevisiae deletion strains, locus YKL085W, strain MDH1 (second series), active compounds read low 0.995 | S. cerevisiae deletion strains, locus YKL085W, strain MDH1, active compounds read low 0.995 | S. cerevisiae deletion strains, locus YKL160W, strain elf1, active compounds read low 0.983 | S. cerevisiae deletion strains, locus YKL190W, strain CNB1, active compounds read low 1 | S. cerevisiae deletion strains, locus YKR001C, strain vps1, active compounds read low 0.969 | S. cerevisiae deletion strains, locus YKR026C, strain gcn3, active compounds read low 0.98 | S. cerevisiae deletion strains, locus YKR091W, strain srl3, active compounds read low 0.998 | S. cerevisiae deletion strains, locus YLL001W, strain dnm1, active compounds read low 0.977 | S. cerevisiae deletion strains, locus YLL026W, active compounds read low 0.989 | S. cerevisiae deletion strains, locus YLL041C, strain sdh2, active compounds read low 0.995 | S. cerevisiae deletion strains, locus YLR027C, strain aat2, active compounds read low 0.987 | S. cerevisiae deletion strains, locus YLR039C, strain RIC1, active compounds read low 0.969 | S. cerevisiae deletion strains, locus YLR058C, strain SHM2, active compounds read low 0.994 | S. cerevisiae deletion strains, locus YLR102C, strain apc9, active compounds read low 0.987 | S. cerevisiae deletion strains, locus YLR221C, strain rsa3, active compounds read low 0.994 | S. cerevisiae deletion strains, locus YLR258W, strain gsy2, active compounds read low 0.981 | S. cerevisiae deletion strains, locus YLR262C, strain YPT6 (second series), active compounds read low 0.957 | S. cerevisiae deletion strains, locus YLR262C, strain YPT6, active compounds read low 0.994 | S. cerevisiae deletion strains, locus YLR268W, strain sec22, active compounds read low 0.981 | S. cerevisiae deletion strains, locus YLR320W, strain mms22, active compounds read low 0.957 | S. cerevisiae deletion strains, locus YLR330W, strain CHS5, active compounds read low 1 | S. cerevisiae deletion strains, locus YLR342W, strain FKS1 (second series), active compounds read low 0.981 | S. cerevisiae deletion strains, locus YLR342W, strain FKS1, active compounds read low 0.98 | S. cerevisiae deletion strains, locus YLR357W, strain rsc2, active compounds read low 0.965 | S. cerevisiae deletion strains, locus YLR370C, strain arc18, active compounds read low 1 | S. cerevisiae deletion strains, locus YLR371W, strain rom2, active compounds read low 0.981 | S. cerevisiae deletion strains, locus YLR384C, strain iki3, active compounds read low 0.971 | S. cerevisiae deletion strains, locus YLR418C, strain cdc73, active compounds read low 0.984 | S. cerevisiae deletion strains, locus YML016C, strain PPZ1, active compounds read low 0.985 | S. cerevisiae deletion strains, locus YML032C, strain rad52, active compounds read low 0.969 | S. cerevisiae deletion strains, locus YML120C, strain ndi1, active compounds read low 0.995 | S. cerevisiae deletion strains, locus YML124C, strain tub3, active compounds read low 0.976 | S. cerevisiae deletion strains, locus YMR058W, strain fet3, active compounds read low 1 | S. cerevisiae deletion strains, locus YMR078C, strain ctf18, active compounds read low 0.967 | S. cerevisiae deletion strains, locus YMR125W, strain sto1, active compounds read low 0.986 | S. cerevisiae deletion strains, locus YMR129W, active compounds read low 0.997 | S. cerevisiae deletion strains, locus YMR205C, strain PFK2, active compounds read low 0.978 | S. cerevisiae deletion strains, locus YMR223W, strain ubp8, active compounds read low 0.976 | S. cerevisiae deletion strains, locus YMR231W, strain pep5, active compounds read low 1 | S. cerevisiae deletion strains, locus YMR263W, strain SAP30, active compounds read low 1.01 | S. cerevisiae deletion strains, locus YMR307W, strain GAS1, active compounds read low 0.974 | S. cerevisiae deletion strains, locus YNL067W, strain RPL9B, active compounds read low 1.03 | S. cerevisiae deletion strains, locus YNL071W, strain lat1, active compounds read low 0.996 | S. cerevisiae deletion strains, locus YNL128W, strain TEP1, active compounds read low 1.02 | S. cerevisiae deletion strains, locus YNL153C, strain GIM3, active compounds read low 1.01 | S. cerevisiae deletion strains, locus YNL209W, strain ssb2, active compounds read low 0.987 | S. cerevisiae deletion strains, locus YNL233W, strain BNI4, active compounds read low 0.997 | S. cerevisiae deletion strains, locus YNL248C, strain rpa49, active compounds read low 0.987 | S. cerevisiae deletion strains, locus YNL250W, strain rad50, active compounds read low 0.989 | S. cerevisiae deletion strains, locus YNL271C, strain bni1, active compounds read low 0.992 | S. cerevisiae deletion strains, locus YNL298W, strain CLA4, active compounds read low 0.981 | S. cerevisiae deletion strains, locus YNL307C, strain MCK1, active compounds read low 0.948 | S. cerevisiae deletion strains, locus YNL322C, strain KRE1 (second series), active compounds read low 0.992 | S. cerevisiae deletion strains, locus YNL322C, strain KRE1, active compounds read low 0.999 | S. cerevisiae deletion strains, locus YNR049C, strain mso1, active compounds read low 0.996 | S. cerevisiae deletion strains, locus YNR052C, strain pop2, active compounds read low 0.975 | S. cerevisiae deletion strains, locus YOL006C, strain TOP1, active compounds read low 1.01 | S. cerevisiae deletion strains, locus YOL012C, strain htz1 1.06 | S. cerevisiae deletion strains, locus YOL147C, strain pex11, active compounds read low 0.976 | S. cerevisiae deletion strains, locus YOR001W, strain rrp6, active compounds read low 0.991 | S. cerevisiae deletion strains, locus YOR061W, strain CKA2, active compounds read low 0.981 | S. cerevisiae deletion strains, locus YOR069W, strain VPS5, active compounds read low 0.991 | S. cerevisiae deletion strains, locus YOR070C, strain gyp1, active compounds read low 0.99 | S. cerevisiae deletion strains, locus YOR080W, strain dia2, active compounds read low 0.981 | S. cerevisiae deletion strains, locus YOR083W, strain WHI5, active compounds read low 1 | S. cerevisiae deletion strains, locus YOR106W, strain vam3, active compounds read low 0.986 | S. cerevisiae deletion strains, locus YOR136W, strain idh2, active compounds read low 0.985 | S. cerevisiae deletion strains, locus YOR144C, strain elg1, active compounds read low 0.98 | S. cerevisiae deletion strains, locus YOR184W, strain ser1, active compounds read low 0.994 | S. cerevisiae deletion strains, locus YOR265W, strain rbl2, active compounds read low 0.991 | S. cerevisiae deletion strains, locus YOR270C, strain vph1, active compounds read low 1.02 | S. cerevisiae deletion strains, locus YOR290C, strain snf2, active compounds read low 0.958 | S. cerevisiae deletion strains, locus YOR316C, strain cot1, active compounds read low 0.976 | S. cerevisiae deletion strains, locus YPL051W, strain arl3, active compounds read low 0.99 | S. cerevisiae deletion strains, locus YPL055C, strain LGE1, active compounds read low 1.03 | S. cerevisiae deletion strains, locus YPL078C, strain atp4, active compounds read low 0.995 | S. cerevisiae deletion strains, locus YPL106C, strain sse1, active compounds read low 0.97 | S. cerevisiae deletion strains, locus YPL240C, strain hsp82, active compounds read low 0.988 | S. cerevisiae deletion strains, locus YPL241C, strain CIN2, active compounds read low 0.999 | S. cerevisiae deletion strains, locus YPR119W, strain clb2, active compounds read low 0.985 | S. cerevisiae deletion strains, locus YPR141C, strain kar3, active compounds read low 0.986 | S. cerevisiae deletion strains, locus YPR163C, strain tif3, active compounds read low 0.978 | S. cerevisiae deletion strains, locus YPR167C, strain met16, active compounds read low 0.982 | S. cerevisiae deletion strains, strain wtn01, active compounds read low 0.983 | S. cerevisiae strains, strain wild type, active compounds read low 0.995
